Experimental data published in PubChem BioAssay (NCATS).
Inconclusive results are not listed. The source made the active and inactive calls. Calls follow the shape of the dose curve; as a rule, active = well fitted cell-killing curve with a large enough effect; inconclusive = small, poorly fitted or top-dose-only effect, or effect the other way; inactive = flat fitted curve, though single readings scatter.

Tests used:
Test in all cases: Primary qHTS to identify gynecologic anti-cancer compounds using libraries of approved drugs and bioactive compounds (AID 1345084); also: nearly all actives have a fitted effect of over 55% in size
[1] = tested on: C33A; settings: Gynecologic cancer cell panel viability, ATPlite luminescence, 48 h; series mostly up to 57.5 µM
Procedure, shortened: (§1)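 Cell viability after 48 h drug treatment, ATPlite luminescence readout; five doses.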

[2] = tested on: CASKI; settings: Gynecologic cancer cell panel viability, ATPlite luminescence, 48 h; series mostly up to 57.5 µM
Procedure, shortened: as §1

[3] = tested on: Es-2; settings: Gynecologic cancer cell panel viability, ATPlite luminescence, 48 h; series mostly up to 57.5 µM
Procedure, shortened: as §1

[4] = tested on: HeLa; settings: Gynecologic cancer cell panel viability, ATPlite luminescence, 48 h; series mostly up to 57.5 µM
Procedure, shortened: as §1

[5] = tested on: Hek293T; settings: Gynecologic cancer cell panel viability, ATPlite luminescence, 48 h, control line for the selectivity index; series mostly up to 57.5 µM
Procedure, shortened: as §1

[6] = tested on: JEG-3; settings: Gynecologic cancer cell panel viability, ATPlite luminescence, 48 h; series mostly up to 57.5 µM
Procedure, shortened: as §1

[7] = tested on: OV90; settings: Gynecologic cancer cell panel viability, ATPlite luminescence, 48 h; series mostly up to 57.5 µM
Procedure, shortened: as §1

[8] = tested on: PA-1; settings: Gynecologic cancer cell panel viability, ATPlite luminescence, 48 h; series mostly up to 57.5 µM
Procedure, shortened: as §1

[9] = tested on: SKOV3; settings: Gynecologic cancer cell panel viability, ATPlite luminescence, 48 h; series mostly up to 57.5 µM
Procedure, shortened: as §1

[10] = tested on: Tov-21-G; settings: Gynecologic cancer cell panel viability, ATPlite luminescence, 48 h; series mostly up to 57.5 µM
Procedure, shortened: as §1

[11] = tested on: Tov112D; settings: Gynecologic cancer cell panel viability, ATPlite luminescence, 48 h; series mostly up to 57.5 µM
Procedure, shortened: as §1
% is scaled to controls: 0 for no effect and ±100 for the full control effect; potency is read from the fitted curve at half-maximal effect.

CC(C)=CCC[C@](C)(O[C@@H]1O[C@H](CO)[C@@H](O)[C@H](O)[C@H]1O)[C@H]1CC[C@]2(C)[C@@H]1[C@H](O)CC1[C@@]3(C)CC[C@H](O)C(C)(C)C3[C@@H](O[C@@H]3O[C@H](CO)[C@@H](O)[C@H](O)[C@H]3O[C@@H]3OC[C@@H](O)[C@H](O)[C@H]3O)C[C@]12C (stereo not given in full)
inactive: activity change, negative = cytotoxicity [1] -5.13% [at 11.6 µM] | activity change, negative = cytotoxicity [2] -3.01% [at 11.6 µM] | activity change, negative = cytotoxicity [3] 3.44% [at 11.6 µM] | activity change, negative = cytotoxicity [4] 9.51% [at 11.6 µM] | activity change, negative = cytotoxicity [5] -2.61% [at 11.6 µM] | activity change, negative = cytotoxicity [6] -16.8% [at 11.6 µM] | activity change, negative = cytotoxicity [7] -3.26% [at 11.6 µM] | activity change, negative = cytotoxicity [8] 2.46% [at 11.6 µM] | activity change, negative = cytotoxicity [9] -3.65% [at 11.6 µM] | activity change, negative = cytotoxicity [10] -2.34% [at 11.6 µM] | activity change, negative = cytotoxicity [11] -2.93% [at 11.6 µM]

O=C1NC(Cc2c[nH]c3ccccc23)C(=O)NC1Cc1cnc[nH]1 (stereo not given)
inactive: Potency [1] | Potency [2] | Potency [3] | Potency [4] | Potency [5] | Potency [6] | Potency [7] | Potency [8] | Potency [9] | Potency [10] | Potency [11]

Cc1cc(OCc2nc(-c3ccccc3Cl)cs2)ccc1OCC(=O)O
inactive: Potency [1] | Potency [2] | Potency [3] | Potency [4] | Potency [5] | Potency [6] | Potency [7] | Potency [8] | Potency [9] | Potency [10] | Potency [11]

C[C@@H]1CC[C@]2(C(=O)O)CC[C@]3(C)C(=CCC4[C@@]5(C)CC[C@H](O)C(C)(C)C5C(O)C[C@]43C)[C@@H]2[C@]1(C)O (stereo not given in full)
inactive: Potency [1] | Potency [2] | Potency [3] | Potency [4] | Potency [5] | Potency [6] | Potency [7] | Potency [8] | Potency [9] | Potency [10] | Potency [11]

COc1cc([C@H]2c3cc(O)c(OC)cc3C[C@@H](CO[C@@H]3O[C@H](CO)[C@@H](O)[C@H](O)[C@H]3O)[C@@H]2CO)ccc1O
inactive: Potency [1] | Potency [2] | Potency [3] | Potency [4] | Potency [5] | Potency [6] | Potency [7] | Potency [8] | Potency [9] | Potency [10] | Potency [11]

C[C@@H]1O[C@@H](O[C@H]2[C@H](O)[C@@H](O)[C@H](OC3CCC4(C)C5CCC(C)(C(CO)OC6OC(CO)C(O)C(O)C6O)CC5=CCC4C3(C)C)O[C@@H]2CO)[C@H](O)[C@H](O)[C@H]1O (stereo not given in full)
inactive: Potency [1] | Potency [2] | Potency [3] | Potency [4] | Potency [5] | Potency [6] | Potency [7] | Potency [8] | Potency [9] | Potency [10] | Potency [11]

COC(=O)C1=CO[C@@H](O)C2C(CO)=CCC12 (stereo not given in full)
inactive: Potency [1] | Potency [2] | Potency [3] | Potency [4] | Potency [5] | Potency [6] | Potency [7] | Potency [8] | Potency [9] | Potency [10] | Potency [11]

CC(C)S(=O)(=O)N[C@H]1CCOC[C@@H]1c1ccc(-c2ccc(C#N)s2)cc1
inactive: Potency [1] | Potency [2] | Potency [3] | Potency [4] | Potency [5] | Potency [6] | Potency [7] | Potency [8] | Potency [9] | Potency [10] | Potency [11]

COc1ccc(N2CCOCC2)c2sc(NC(=O)N3CCC(C)(O)CC3)nc12
inactive: Potency [1] | Potency [2] | Potency [3] | Potency [4] | Potency [5] | Potency [6] | Potency [7] | Potency [8] | Potency [9] | Potency [10] | Potency [11]

CC1(C)CCCC2(C)C=C(C(=O)O)C(O)CC12 (stereo not given)
inactive: Potency [1] | Potency [2] | Potency [3] | Potency [4] | Potency [5] | Potency [6] | Potency [7] | Potency [8] | Potency [9] | Potency [10] | Potency [11]

COC(=O)c1c(C)cc(OC(=O)c2c(C)cc(OC)cc2OC)cc1O[C@@H]1O[C@H](CO)[C@@H](O)[C@H](O)[C@H]1O
inactive: Potency [1] | Potency [2] | Potency [3] | Potency [4] | Potency [5] | Potency [6] | Potency [7] | Potency [8] | Potency [9] | Potency [10] | Potency [11]

COC(=O)C1=CO[C@@H](O[C@@H]2O[C@H](CO)[C@@H](O)[C@H](O)[C@H]2O)[C@@H]2C(CO)=CC[C@]12O
inactive: Potency [1] | Potency [2] | Potency [3] | Potency [4] | Potency [5] | Potency [6] | Potency [7] | Potency [8] | Potency [9] | Potency [10] | Potency [11]

COc1cc(C(=O)OC[C@H]2O[C@@H](Oc3ccccc3/C=C/C(=O)O)[C@H](O)[C@@H](O)[C@@H]2O)cc(OC)c1OC
inactive: Potency [1] | Potency [2] | Potency [3] | Potency [4] | Potency [5] | Potency [6] | Potency [7] | Potency [8] | Potency [9] | Potency [10] | Potency [11]

CC1=C(/C=C/C(C)=C\C=C\C(C)=C/C(=O)O)C(C)(C)CCC1
inactive: Potency [1] | Potency [2] | Potency [3] | Potency [4] | Potency [5] | Potency [6] | Potency [7] | Potency [8] | Potency [9] | Potency [10] | Potency [11]

O=C(O)/C=C/c1ccc(-c2ccc(O)c(C34CC5CC(CC(C5)C3)C4)c2)cc1
active: Potency [1] 1580 nM | Potency [2] 1780 nM | Potency [3] 631 nM | Potency [4] 8910 nM | Potency [5] 2000 nM | Potency [6] 2820 nM | Potency [7] 10000 nM | Potency [8] 2240 nM | Potency [9] 631 nM | Potency [10] 794 nM | Potency [11] 1410 nM
